Bioassay records deposited in PubChem by The Scripps Research Institute Molecular Screening Center.
In the library only some 3.5% were active in any assay of this set; here they are far more common.
TEAD-YAP inh: TEAD-YAP interaction inhibition; HEK-TIYL cells, TEAD-Gal4/YAP UAS-luciferase luminescence; inhibition, % at 9.12 µM; actives 1.4% (n = 640,000); in the data active = inhibition above about 32%;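 also: 0% = median of test compound wells and 100% = reference inhibitor wells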
MITF inh: human MITF inhibition, primary screen | AlphaScreen MITF homodimerization, bead proximity signal | actives 0.91% (n = 650,000) | AID 1259374 | O75030 | inhibition, % at 2.6 µM; in the data active = inhibition above about 50%;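 also: 0% = vehicle wells with protein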
GPR151 ag: activates the human receptor GPR151; Q8TDV0; PathHunter beta-arrestin GPR151 cells, luminescence; activation, % at 11.2 µM; actives 1% (n = 650,000); in the data active = activation above about 4.9%;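 also: 0% = median of compound wells and 100% = cells with positive control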
FBW7 act: human FBW7 E3 ligase activation, primary screen; Q969H0; AlphaScreen FBW7–phospho-cyclin E peptide binding, activator screen; normalized activity (activation), % at 26.1 µM; actives 0.13% (n = 650,000); AID 1259310; in the data active = normalized activity above about 1.9%;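 also: purified mutant Fbw7 with reduced substrate affinity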
Target sequence (Q969H0 whole entry, looked up): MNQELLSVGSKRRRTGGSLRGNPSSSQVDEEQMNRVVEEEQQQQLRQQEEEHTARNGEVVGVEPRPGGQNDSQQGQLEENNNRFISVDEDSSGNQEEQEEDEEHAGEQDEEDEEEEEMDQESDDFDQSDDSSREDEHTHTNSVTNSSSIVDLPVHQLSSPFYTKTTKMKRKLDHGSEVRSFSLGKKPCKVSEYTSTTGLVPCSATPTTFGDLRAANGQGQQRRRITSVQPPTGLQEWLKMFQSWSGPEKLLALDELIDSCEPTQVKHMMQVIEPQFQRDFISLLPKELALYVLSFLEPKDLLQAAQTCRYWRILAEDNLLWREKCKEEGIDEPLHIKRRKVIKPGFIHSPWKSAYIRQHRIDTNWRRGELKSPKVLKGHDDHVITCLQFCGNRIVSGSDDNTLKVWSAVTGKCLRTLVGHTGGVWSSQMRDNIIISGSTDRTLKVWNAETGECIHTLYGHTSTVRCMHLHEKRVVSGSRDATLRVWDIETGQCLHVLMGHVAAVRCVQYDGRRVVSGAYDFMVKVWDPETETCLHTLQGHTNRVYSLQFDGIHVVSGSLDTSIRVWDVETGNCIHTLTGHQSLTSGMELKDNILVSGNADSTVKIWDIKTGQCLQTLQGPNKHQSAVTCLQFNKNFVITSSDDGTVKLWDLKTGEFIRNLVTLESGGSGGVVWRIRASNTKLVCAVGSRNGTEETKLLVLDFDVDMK
MITF inh conf: confirmation of human MITF inhibitors; AID 1259372; AlphaScreen MITF homodimerization, biotin/His-MITF beads; shares compounds with MITF inh; inhibition, % at 2.6 µM; actives 16% (n = 4,700);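 active = inhibition above a cutoff derived from the DMSO control wells, cut at about 28% in these data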;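 also: 0% = MITF dimer wells with DMSO only; inhibitors lower the bead chemiluminescence by keeping MITF from dimerizing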
AS interf DR: AlphaScreen optical interference, dose response counter-screen | shares compounds with MITF inh | AlphaScreen optical interference counterscreen, cell-free | IC50, µM | actives 6% (n = 480) | AID 1259373; call rule not given here
AlphaScreen intf2: counter-screen: compounds optically interfering with AlphaScreen; actives 7.6% (n = 4,700); shares compounds with MITF inh; LysRS AlphaScreen counterscreen, signal interference, triplicate; inhibition, % at 2.6 µM;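 active = inhibition above a cutoff derived from the DMSO control wells, cut at about 30% in these data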
* marks the source's active call; other numbers are inactive results; nt = no result shown; ! = repeats disagree.

SMILES	TEAD-YAP inh	MITF inh	GPR151 ag	FBW7 act	MITF inh conf	AlphaScreen intf2	others
c1ccc(C2CCC(N3CCN(C4CCCCC4)CC3)CC2)cc1 (stereo unspecified)	-10	34	2	0	nt	nt
N#Cc1ccccc1Nc1cc(NC(=O)Cc2ccc(F)cc2)ncc1C(F)(F)F	20	17	0	0	nt	nt
CCCOC(=O)C(CC)Oc1ccc2c(=O)c(-c3ccc(Cl)cc3)coc2c1 (stereo unspecified)	0	-5	0	0	nt	nt
O=c1c2ccccc2nc(-c2ccccc2F)n1NC/C=C/c1ccccc1	-4	1	1	0	nt	nt
CCC[C@@H]1NC(=O)[C@H]2CN(C(=O)NC3CCCCC3)CCN2C1=O	5	77*	1	0	71*	-10	AS interf DR=>6.5
Cn1c(=O)c2c(SCC(=O)N3CCCC3)nc(-c3cccs3)nc2n(C)c1=O	3	1	-1	1	nt	nt
CC(=O)NNC(=O)CSc1nnnn1-c1cccc(C(C)=O)c1	4	73*	2	0	4	16
CCOC(=O)c1c(-c2ccccc2)oc2c1cc(OC(=O)c1cc(OC)c(OC)c(OC)c1)c1ccccc12	17	1	1	0	nt	nt
Oc1oc(-c2ccccc2Br)nc1C=Nc1cc(Cl)c(Cl)cc1Cl	-1	-5	0	0	nt	nt
O=C(NCCN1CCOCC1)c1nc(-c2cccnc2)no1	1	-7	-3	0	nt	nt
O=C(CNCCCN1CCOCC1)Nc1ccccc1N1CCOCC1	-2	84*	0	0	-8	-7
CN1CCN(CCOc2ccc(Cl)c(Cl)c2)CC1	-19	69*	0	0	-6	2
CN(C)CCOc1cc(-c2cn[nH]c2)cc2sc(C3COc4ccccc4C3)nc12 (stereo unspecified)	4	24	-1	0	nt	nt
Cc1c(Cl)cccc1N1C(N)=C(C#N)C(c2cccs2)C2=C1CC(C)(C)CC2=O (stereo unspecified)	3	5	-2	0	nt	nt
O=C1c2ccccc2CN1c1ccccc1	-46	1	-5	0	nt	nt
CCN1C(=O)NC(c2ccc([N+](=O)[O-])cc2)C(C(=O)OCCc2ccccc2)=C1C (stereo unspecified)	-10	76*	-1	1	2	22
CCOC(=O)C1=C(C)N=c2s/c(=C\c3ccc(Cl)cc3Cl)c(=O)n2C1c1ccc(N(C)C)cc1 (stereo unspecified)	3	2	0	0	nt	nt
O=C(CC(=O)N/N=C/c1cccc([N+](=O)[O-])c1)N/N=C/c1cccc([N+](=O)[O-])c1	17	8	0	0	nt	nt
CN1CCN(Cc2cc([N+](=O)[O-])c(O)c3ncccc23)CC1	2	97*	1	-1	105*	101*
Cc1ccc2cc3c(N)c(C(=O)Nc4nc(C)c(C)s4)sc3nc2c1	-49	0	-1	0	nt	nt
Cc1ccc(Nc2nc(-c3ccccn3)cs2)c(C)c1	57*	51*	-4	-1	21	39*
CCCCC(C(=O)OCC)(C(=O)OCC)c1cc(Nc2ccc(C)cc2)c2c3c(onc13)-c1ccccc1C2=O	-10	55*	-1	0	nt	nt
O=S(=O)(NCC1CCCO1)c1ccc(Cl)c(C(F)(F)F)c1 (stereo unspecified)	7	-6	0	1	nt	nt
O=S(=O)(c1ccc(Br)cc1)N1CCN(Cc2ccc(F)cc2)CC1	8	6	-2	1	nt	nt
CCOc1ccc(CN(C)CCc2ccccn2)cc1	1	88*	0	0	-10	7
SMILES	TEAD-YAP inh	MITF inh	GPR151 ag	FBW7 act	MITF inh conf	AlphaScreen intf2	others
c1ccc(CNc2nc(Nc3ccc(N4CCOCC4)cc3)nc3c2ncn3-c2ccsc2)cc1	-10	21	3	0	nt	nt
COCCCNC(=S)NNC(=O)c1ccccn1	12	114*	1	-1	113*	100*
CCN(CCN(C)C)Cc1ccc(F)cc1	-4	60*	0	0	28*	-3	AS interf DR=>6.5
CCOc1cc(/C=C/C(=O)O)cc(Br)c1OC	-2	2	3	0	nt	nt
Cc1cccc(NC(=O)Cn2cnc3scc(-c4ccccc4)c3c2=O)c1C	4	11	-3	1	nt	nt
CCCSc1nnc2c(n1)OC(c1ccc(-c3ccc(Cl)cc3)o1)Nc1ccccc1-2 (stereo unspecified)	-25	3	1	0	nt	nt
CN(C)CCN(C)Cc1ccc([N+](=O)[O-])cc1	6	83*	-1	1	16	21
O=C1C2C3C=CC(C3)C2C(=O)N1c1ccc2c(c1)CCC2 (stereo unspecified)	-5	79*	0	0	4	12
C/C(CC(=O)Nc1ccc(C)cc1)=N\NC(=O)C(=O)Nc1cccc(Cl)c1C	8	-2	-2	0	nt	nt
Oc1ccc(-c2csc(Nc3ccc(Cl)cc3)n2)cc1O	-75	-1	-1	0	nt	nt
CCCc1nc(SCC(=O)NC(C)(C)C)c2ccccc2n1	-11	53*	-1	0	7	15
COc1cc([N+](=O)[O-])ccc1NC(=O)c1c(C)noc1C	14	11	0	0	nt	nt
CN(C)c1ccc(C(=O)N/N=C/c2ccccc2O)cc1	-44	15	-1	0	nt	nt
COc1cc(OC)cc(C(=O)N2CCN(Cc3cccc(Cl)c3)CC2)c1	-4	52*	0	0	12	20
CCOC(=O)c1[nH]c(C)c(CNC2CCCCC2)c1C	3	13	1	0	nt	nt
Cc1sc(NC(=O)CN(Cc2cccs2)C(=O)c2ccccc2F)c(C(N)=O)c1C	8	-10	-1	0	nt	nt
COc1cccc(CN2CCN(Cc3ccc(OC)c(Br)c3)CC2)c1	2	66*	0	0	13	9
CC(C)C(=O)NC(c1ccc(Cl)cc1)c1ccc2cccnc2c1O (stereo unspecified)	85*	12	1	-2	nt	nt
CCN1CCN(CCCOc2ccc3ccccc3c2Br)CC1	-19	61*	0	0	7	15
NC(=O)c1ccccc1Nc1cc(NC(=O)Cc2ccc3c(c2)OCO3)ncc1F	21	0	2	0	nt	nt
O=[N+]([O-])c1nn(-c2cccc(Cl)c2)n(O)c1=NC1CCCCC1	5	56*	-1	-1	15	14
CCOc1ccc2nc(N3CCN(S(=O)(=O)c4ccccc4)CC3)sc2c1	13	2	0	0	nt	nt
Cc1ccc(NC(=O)CN(C)S(=O)(=O)c2ccc3nc(-c4ccccc4)[nH]c3c2)cc1	0	5	1	0	nt	nt
Cc1ccc(C(C)(C)C)c(OCCN2CCOCC2)c1	1	65*	-1	0	7	5
